In the supplement of paper PMC7411054:
Counter-ions that a name gives are not always drawn.

Tests used:
Assay in all cases: lowest phenotypically active concentration; higher = less potent
Settings in all cases: treatment time: 24 h
A549-CANX-COX4 = test system: A549-CANX-COX4
In short: (§1)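 Fifteen gene-edited A549, HepG2 and WPMY1 reporter lines (BFP segmentation plus GFP and RFP/FusionRed markers) were treated at 0.3, 1, 3 or 9 µM for 24 h, four wells each, then imaged live. Live-cell features per well were normalised to DMSO control wells. Deviation required ≥3 of 4 wells beyond the 95th percentile of DMSO Euclidean distances, and reproducibility required median replicate Pearson correlation above the 95th percentile of non-replicates. Phenotypic activity needed both criteria.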

A549-TP53BP1-CLTA = test system: A549-TP53BP1-CLTA
In short: as §1

HepG2-GM130-SQSTM1 = test system: HepG2-GM130-SQSTM1
In short: as §1

HepG2-TP53BP1-CLTA = test system: HepG2-TP53BP1-CLTA
In short: as §1

HepG2-TUBA1B-RELA = test system: HepG2-TUBA1B-RELA
In short: as §1

WPMY1-ACTB-RAB5A = test system: WPMY1-ACTB-RAB5A
In short: as §1

WPMY1-GM130-SQSTM1 = test system: WPMY1-GM130-SQSTM1
In short: as §1

WPMY1-TP53BP1-CLTA = test system: WPMY1-TP53BP1-CLTA
In short: as §1

WPMY1-TUBA1B-RELA = test system: WPMY1-TUBA1B-RELA
In short: as §1

HepG2-CANX-COX4 = test system: HepG2-CANX-COX4
In short: as §1

SMILES	lowest phenotypically active concentration (A549-CANX-COX4)	lowest phenotypically active concentration (A549-TP53BP1-CLTA)	lowest phenotypically active concentration (HepG2-GM130-SQSTM1)	lowest phenotypically active concentration (HepG2-TP53BP1-CLTA)	lowest phenotypically active concentration (HepG2-TUBA1B-RELA)	lowest phenotypically active concentration (WPMY1-ACTB-RAB5A)	lowest phenotypically active concentration (WPMY1-GM130-SQSTM1)	lowest phenotypically active concentration (WPMY1-TP53BP1-CLTA)	lowest phenotypically active concentration (WPMY1-TUBA1B-RELA)	lowest phenotypically active concentration (HepG2-CANX-COX4)
CCN(CC)CCNc1ccc(CO)c2sc3ccccc3c(=O)c12 [hycanthone]	9 µM	9 µM	9 µM	9 µM	9 µM	9 µM	3 µM	9 µM	9 µM	–
O=C1N=C(NCc2cccs2)S/C1=C\c1ccc2ncccc2c1	3 µM	3 µM	9 µM	3 µM	3 µM	3 µM	1 µM	3 µM	3 µM	3 µM
CNc1nc(-c2ccc3c(N)n[nH]c3c2)cc(N2C[C@@H](C(=O)NC3CCCCC3)CC[C@H]2C)n1	3 µM	3 µM	3 µM	3 µM	9 µM	1 µM	≤ 0.3 µM	≤ 0.3 µM	1 µM	3 µM
S=C(S)N1CCCC1 [Pyrrolidinedithiocarbamate ammonium]	3 µM	9 µM	9 µM	3 µM	9 µM	–	9 µM	–	–	3 µM
CC[C@H](CO)Nc1nc(NCc2ccccc2)c2ncn(C(C)C)c2n1 [Roscovitine]	9 µM	9 µM	9 µM	3 µM	3 µM	9 µM	–	9 µM	9 µM	3 µM
CN1CCN(C(=O)CN[C@H]2C[C@@H]2c2ccc(OCc3ccccc3)cc2)CC1 [RN 1 dihydrochloride]	9 µM	9 µM	3 µM	9 µM	3 µM	9 µM	9 µM	9 µM	9 µM	–
CN(C)C(=O)C(CCN1CCC(O)(c2ccc(Cl)cc2)CC1)(c1ccccc1)c1ccccc1 [loperamide]	9 µM	9 µM	9 µM	9 µM	3 µM	9 µM	9 µM	9 µM	9 µM	–
CN(C)CC(=O)N1CCC[C@@H](n2nc(-c3ccc(Oc4ccccc4)cc3)c3c(N)ncnc32)C1	9 µM	9 µM	3 µM	1 µM	1 µM	3 µM	3 µM	3 µM	3 µM	3 µM
CNC(=O)c1cc(Oc2ccc(NC(=O)Nc3ccc(Cl)c(C(F)(F)F)c3)cc2)ccn1 [sorafenib]	9 µM	≤ 0.3 µM	3 µM	9 µM	3 µM	≤ 0.3 µM	1 µM	–	9 µM	3 µM
O=C(O)[C@]1(Cc2cccc(Nc3nccs3)n2)CC[C@@H](Oc2cccc(Cl)c2F)CC1	1 µM	1 µM	≤ 0.3 µM	≤ 0.3 µM	≤ 0.3 µM	≤ 0.3 µM	–	≤ 0.3 µM	≤ 0.3 µM	1 µM
CC(C)(C)c1nc(-c2cccc(NS(=O)(=O)c3c(F)cccc3F)c2F)c(-c2ccnc(N)n2)s1 [dabrafenib]	1 µM	≤ 0.3 µM	≤ 0.3 µM	≤ 0.3 µM	≤ 0.3 µM	1 µM	–	–	1 µM	≤ 0.3 µM
CN1CCN([C@H]2CC[C@H](n3cc(-c4ccc(Oc5ccccc5)cc4)c4c(N)ncnc43)CC2)CC1	1 µM	≤ 0.3 µM	≤ 0.3 µM	1 µM	≤ 0.3 µM	≤ 0.3 µM	≤ 0.3 µM	1 µM	≤ 0.3 µM	1 µM
COc1cc2nc(N3CCN(C(=O)C4COc5ccccc5O4)CC3)nc(N)c2cc1OC (stereo not drawn) [doxazosin]	9 µM	9 µM	9 µM	9 µM	9 µM	9 µM	≤ 0.3 µM	9 µM	–	–
CC(C)(C)c1cc(NC(=O)Nc2ccc(-c3cn4c(n3)sc3cc(OCCN5CCOCC5)ccc34)cc2)no1 [quizartinib]	3 µM	3 µM	3 µM	–	3 µM	3 µM	9 µM	9 µM	3 µM	–
CCCCNNC(=O)c1ccc(Br)cc1	3 µM	3 µM	1 µM	1 µM	9 µM	–	3 µM	9 µM	9 µM	1 µM
O=C1c2ccccc2-c2nc3nonc3nc21	1 µM	3 µM	3 µM	3 µM	3 µM	3 µM	–	–	3 µM	≤ 0.3 µM
CCCC1(CCC)CCC2(CCN(CCCN(CC)CC)C2)CC1 [Atiprimod dihydrochloride]	3 µM	1 µM	1 µM	1 µM	≤ 0.3 µM	1 µM	1 µM	1 µM	1 µM	1 µM
COc1cc(O)cc(O)c1C(=O)/C=C/c1ccccc1 [Cardamonin]	9 µM	9 µM	3 µM	–	9 µM	9 µM	9 µM	9 µM	9 µM	9 µM
O=C(NOC[C@H](O)CO)c1ccc(F)c(F)c1Nc1ccc(I)cc1F	1 µM	≤ 0.3 µM	≤ 0.3 µM	≤ 0.3 µM	≤ 0.3 µM	1 µM	3 µM	1 µM	–	≤ 0.3 µM
Cc1ccc(Nc2nccc(N(C)c3ccc4c(C)n(C)nc4c3)n2)cc1S(N)(=O)=O [pazopanib]	3 µM	1 µM	3 µM	9 µM	–	9 µM	–	–	3 µM	3 µM
COc1cc2c(cc1O)CC[C@@H]1[C@@H]2CC[C@]2(C)[C@@H](O)CC[C@@H]12 [2-methoxyestradiol]	1 µM	1 µM	3 µM	3 µM	3 µM	1 µM	–	1 µM	1 µM	1 µM
Cc1ccc(C(=O)N(CCCN)[C@@H](c2nc3cc(Cl)ccc3c(=O)n2Cc2ccccc2)C(C)C)cc1 [Ispinesib]	≤ 0.3 µM	≤ 0.3 µM	≤ 0.3 µM	≤ 0.3 µM	≤ 0.3 µM	≤ 0.3 µM	≤ 0.3 µM	≤ 0.3 µM	≤ 0.3 µM	≤ 0.3 µM

SMILES	lowest phenotypically active concentration (A549-CANX-COX4)	lowest phenotypically active concentration (A549-TP53BP1-CLTA)	lowest phenotypically active concentration (HepG2-GM130-SQSTM1)	lowest phenotypically active concentration (HepG2-TP53BP1-CLTA)	lowest phenotypically active concentration (HepG2-TUBA1B-RELA)	lowest phenotypically active concentration (WPMY1-ACTB-RAB5A)	lowest phenotypically active concentration (WPMY1-GM130-SQSTM1)	lowest phenotypically active concentration (WPMY1-TP53BP1-CLTA)	lowest phenotypically active concentration (WPMY1-TUBA1B-RELA)	lowest phenotypically active concentration (HepG2-CANX-COX4)
CCCCCCCCCCNCCSSCc1ccc(Cl)cc1	9 µM	9 µM	9 µM	9 µM	3 µM	–	9 µM	9 µM	–	1 µM
CC[C@]12CCCN3CCc4c(n(c5ccccc45)C(=O)C1)[C@@H]32 [Eburnamonine (-)]	9 µM	9 µM	–	9 µM	9 µM	9 µM	–	3 µM	9 µM	–
O=C1NC(=O)[C@@H](c2cn3c4c(cccc24)CCC3)[C@@H]1c1c[nH]c2ccccc12 [tivantinib]	1 µM	1 µM	1 µM	1 µM	1 µM	≤ 0.3 µM	1 µM	1 µM	1 µM	1 µM
COc1ccc(-c2cnc(-c3cccc4c3-c3ccccc3C4=O)o2)cc1	≤ 0.3 µM	≤ 0.3 µM	–	–	–	≤ 0.3 µM	≤ 0.3 µM	≤ 0.3 µM	≤ 0.3 µM	–
CCc1cncnc1N1CCN(Cc2nc3cc(C(F)(F)F)ccc3[nH]2)CC1	9 µM	–	9 µM	9 µM	3 µM	–	–	–	9 µM	9 µM
CC(C)(C)c1cc(C(=O)/C=C/c2ccc(C(=O)O)cc2)cc(C(C)(C)C)c1	9 µM	–	9 µM	9 µM	–	≤ 0.3 µM	≤ 0.3 µM	≤ 0.3 µM	3 µM	≤ 0.3 µM
CC1(C)O[C@@H]2C[C@H]3[C@@H]4C[C@H](F)C5=CC(=O)C=C[C@]5(C)[C@@]4(F)[C@@H](O)C[C@]3(C)[C@]2(C(=O)CO)O1 [fluocinolone acetonide]	≤ 0.3 µM	≤ 0.3 µM	–	–	–	≤ 0.3 µM	–	–	–	–
COc1c(Cl)cc2c([nH]c3cnccc32)c1NC(=O)c1cccnc1C [ML 120B dihydrochloride]	9 µM	–	–	9 µM	–	–	–	–	–	9 µM
CN(C)c1ccc(/C=C2\C(=O)Nc3ccccc32)cc1	9 µM	3 µM	9 µM	9 µM	9 µM	9 µM	3 µM	9 µM	–	–
N#C/C(=C/c1ccc(O)c(O)c1)C(=O)NCCCCc1ccccc1	9 µM	–	9 µM	9 µM	–	9 µM	9 µM	9 µM	9 µM	9 µM
COc1cc2ncnc(Nc3cccc(Br)c3)c2cc1OC	1 µM	≤ 0.3 µM	9 µM	9 µM	9 µM	–	9 µM	3 µM	–	–
Cc1cc2c(F)c(Oc3ncnn4cc(OC[C@@H](C)OC(=O)[C@H](C)N)c(C)c34)ccc2[nH]1 [brivanib-alaninate]	9 µM	9 µM	9 µM	3 µM	9 µM	3 µM	3 µM	3 µM	3 µM	3 µM
CC(C)c1cnn2c(NCc3ccccc3)cc(NCCCCCCN)nc12 [BS 181 dihydrochloride]	9 µM	9 µM	–	–	–	–	–	9 µM	9 µM	–
Nc1ncnc2[nH]nc(Nc3ccc(F)cc3)c12	9 µM	–	9 µM	9 µM	9 µM	9 µM	3 µM	9 µM	9 µM	–
CC(C)C(=O)SCCCCCCC(=O)Nc1nc(-c2ccccc2)cs1	1 µM	–	–	–	–	1 µM	1 µM	9 µM	1 µM	3 µM
COc1cc2c(cc1NS(=O)(=O)c1ccc(Br)cc1C)n(C)c(=O)n2C	9 µM	9 µM	9 µM	–	3 µM	–	–	–	–	3 µM
CC(C)n1c(/C=C/[C@@H](O)C[C@@H](O)CC(=O)O)c(-c2ccc(F)cc2)c2ccccc21 [fluvastatin]	9 µM	9 µM	1 µM	3 µM	3 µM	1 µM	1 µM	9 µM	3 µM	3 µM
C[C@@H]1C[C@H]2[C@@H]3CCC4=CC(=O)C=C[C@]4(C)[C@@]3(Cl)[C@@H](O)C[C@]2(C)[C@@]1(OC(=O)c1ccco1)C(=O)CCl [mometasone furoate]	≤ 0.3 µM	≤ 0.3 µM	–	–	–	–	3 µM	–	–	–
Nc1nccc(-c2ccc3noc(-c4ccc(Cl)cc4)c3c2)n1 [PIM-1 Inhibitor 2]	9 µM	9 µM	–	9 µM	–	9 µM	9 µM	9 µM	9 µM	–
O=C(Nc1ccccc1)c1cc([N+](=O)[O-])ccc1Cl	9 µM	–	–	–	–	–	–	–	–	–
COc1ccc(-c2cc(=O)c3c(O)cc(O)cc3o2)cc1O [Diosmetin]	9 µM	–	–	–	9 µM	–	–	9 µM	9 µM	–
